Among the data in PubChem BioAssay AID1063 (University of Pittsburgh Molecular Library Screening Center, 2008) are inhibition values, retold here.

The whole screen tested about 200,000 compounds, of which about 18,000 (9%) were called active. What follows is part of a selection rich in actives, with near analogues and random picks from the rest. A number with no mark means an inactive call. Rule as the data show it: active = inhibition above about 50%; inactive = the rest.

This assay in a line: Leishmania major promastigote growth inhibition, primary screen (AID 1063).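 Also: promastigotes grown with compound for 44 hours at 28 °C.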 The conditions noted are these: Leishmania major promastigotes, resazurin fluorescence viability; at 10 µM; hits give high values. In general terms: The colour change of resazurin is a common sign of viable cells or microbes.
What is called inhibition is the change of the read-out against control, counted positive when it falls. With `Cc1nnc(SCCCCSc2nnc(C)c(=O)[nH]2)[nH]c1=O`, the inhibition was -5.64%.

As for `COc1cc(OC)c(C(=O)OCC(=O)N2CC(=O)Nc3ccccc32)cc1OC`, the inhibition was -4.64%. Under `O=C(C(Cl)Cl)N1CCN(c2ccccn2)CC1` stands 64.4% (active).

As to `O=C(NCCCn1ccnc1)C(=O)c1cn(CC(=O)N2CCCCCC2)c2ccccc12`, the inhibition is 10.8%. Under `CC12CCC(C(=O)N(NC(=O)c3ccccc3O)C1=O)C2(C)C` (stereo unspecified) stands 69.9% (active); under `Cc1cccc(Nc2nc3c(S(=O)(=O)c4ccccc4)nnn3c3ccccc23)c1C`, 57.1% (active); under `Cc1ccc(N2NC(=O)/C(=C/C=C/c3ccco3)C2=O)cc1C`, 15.2%. Under `CCOC(=O)c1c(NC(=O)C2CC=CCC2C(=O)O)sc(C)c1CC` (stereo unspecified) stands 0.64%. Under `CCN(CC)S(=O)(=O)c1cc([N+](=O)[O-])ccc1NNC(=O)Nc1ccccc1` stands 31.2%.

In the case of `CCN(CC)CCNC(=O)Cn1cnc2sc(C)c(S(=O)(=O)N3CCOCC3)c2c1=O`, the inhibition is -1.31%. Under `COc1ccc(Cc2nnc(NC(=O)c3cc(OC)c(OC)c(OC)c3)s2)cc1OC` stands -2.97%; under `O=C(Nc1ccccc1)N1CCN(C(=O)Nc2ccccc2)CC1`, -5.42%. `CN1CCN(CCNC(=O)Nc2ccc([N+](=O)[O-])cc2)CC1`: the inhibition was -0.61%. As for `COC(=O)[C@H](Cc1ccccc1)NC(=O)N1CC(C)OC(C)C1` (stereo partly specified), the inhibition is 15.6%. Under `Cc1cccc2cc(CN(Cc3ccc4c(c3)OCO4)Cc3nnnn3C3CCCC3)c(=O)[nH]c12` stands 71.8% (active); under `O=C(NCCOc1ccccc1F)Nc1ccc(Br)cc1`, 1.12%. In the case of `COc1cc(NC(=O)COc2ccccc2Cl)ccc1NC(=O)C(C)C`, the inhibition was 1.32%. In the case of `CCOC(=O)C1=C(N)N(c2ccc(C)cc2)C2=C(C(=O)CCC2)C1c1cccs1` (stereo unspecified) it was 92.3% (active); in that of `O=C(O)COc1ccc(/C=N/O)cc1Br`, -4.34%. Under `CC[C@H]1CN2CCc3cc(OC)c(OC)cc3[C@@H]2C[C@@H]1C[C@H]1NCCc2cc(OC)c(OC)cc21` stands 100% (active). Under `Cc1cc(C)c(S(=O)(=O)N2CCOCC2)cc1C` stands 0.43%; under `Cc1cccc2c1N(CC(=O)OC(C)C)C(=O)C2=O`, -12.8%.

For `OCCNCc1cccc(OCc2ccccc2Cl)c1`, the inhibition was 88.8% (active). On to `N/C(=N\OC(=O)c1ccc([N+](=O)[O-])cc1)c1ccccn1`, for which the inhibition is 1.71%. In the case of `Clc1ccc(-c2nc3ccccn3c2CN2CCSCC2)cc1` it was 77.4% (active); in that of `COc1ccc(S(=O)(=O)N2CCC(C(=O)OCC(=O)c3ccccc3)CC2)cc1[N+](=O)[O-]`, -6.1%. As to `O=C(NCc1ccccc1)C1=C[C@H](C2CC2)C[C@H](OCc2ccc(CO)cc2)O1`, the inhibition was 6.42%. In the case of `CCC1CCc2c(sc(NC(C)=O)c2C#N)C1` (stereo unspecified) it was -3.49%; in that of `COC(=O)C1NN=C(C(=O)c2ccc(Br)cc2)C1c1cccc(Br)c1` (stereo unspecified), 24.8%. As for `C/C(=N/N1CCN(Cc2cccc3ccccc23)CC1)c1cccnc1`, the inhibition was 17.2%. In the case of `CCc1ccc(CN(C)C(=O)CCc2nnc(-c3ccc(-c4ccccc4)cc3)o2)nc1` it was 25.8%. In the case of `COc1ccccc1NC(=S)N1CCN(C(c2ccccc2)c2ccccc2)CC1` it was 65.1% (active); in that of `O=C(CP(=O)(c1ccccc1)c1ccccc1)N1CCOCC1`, -9.31%; in that of `COCCNC(=O)NC(=O)COC(=O)C1(c2ccc(Cl)cc2)CC1`, -5.98%. Turning to `Cc1cc(C(=O)Cn2cnc3cc([N+](=O)[O-])ccc3c2=O)c(C)n1CC1CCCO1` (stereo unspecified), the inhibition is -3.96%. Under `O=C(CSc1nnc2scc(-c3ccc(F)cc3)n12)NCc1ccco1` stands -2.03%; under `CC(C)NC(=S)N1CCN(C(c2ccccc2)c2ccccc2)CC1`, 7.72%. Under `O=C(Oc1ccc([N+](=O)[O-])cc1)c1ccc(Cl)c(S(=O)(=O)N2CCCCC2)c1` stands 56.8% (active). Under `Cc1nc2ccccc2c2oc(C(=O)NCC3CCCO3)cc12` (stereo unspecified) stands 11.4%. Take `CCn1c(-c2ccncc2)n[nH]c1=S`: the inhibition is -0.2%. In the case of `C/C(=N\NC(=O)c1cccc(N2CCCC2=O)c1)c1ccc(N)cc1` it was -3.01%; in that of `CCCC1(C(=O)OC)NC(c2ccco2)C2C(=O)N(C)C(=O)C21` (stereo unspecified), 4.05%. As to `O=C(/C=C/c1ccc(F)cc1)NC(=S)NNC(=O)c1cccnc1`, the inhibition was 53.4% (active). Take `Cc1cccc(NC(=O)c2sc(-c3ccccc3)nc2-c2ccc([N+](=O)[O-])cc2)c1`: the inhibition is 99.5% (active). In the case of `c1ccc(C2c3[nH]c4ccccc4c3CCN2Cc2cccn2-c2cccnc2)nc1` (stereo unspecified) it was 0.1%; in that of `CCc1nc2ccccc2c(C(=O)NCc2ccc(OC)cc2)c1C`, -2.62%.

As to `COC(=O)CCNC(=O)c1ccc2[nH]c(C)c(C)c2c1`, the inhibition is -6.37%. Consider `COc1ccc(C(=O)COC(=O)c2nn(C)c(=O)c3ccccc23)c(OC)c1`, for which the inhibition was -4.39%.

Turning to `CCN(CC)CCOCCOc1ccc(Cl)c2ccccc12`, the inhibition is 99.7% (active). Under `O=C1OCC2=C1C(c1ccccc1)CC(=O)N2c1cccc(F)c1` (stereo unspecified) stands 7.11%; under `CC1CC(C)CN(S(=O)(=O)c2ccc(C(=O)NN3CCOCC3)cc2)C1` (stereo unspecified), 6.29%; under `COCCCN(C(=S)Nc1c(C)cc(C)cc1C)C(C)c1ccncc1` (stereo unspecified), 1.38%. Regarding `CC(C)C(c1nnnn1C(C)(C)C)N1CCN(Cc2cccnc2)CC1` (stereo unspecified), the inhibition was -1.86%.

`COC(=O)NNC1=CC(=O)CC(C)(C)C1`: the inhibition is -0.84%. Turning to `N#CC1=C(SCc2ccccc2)NC(=O)C(C#N)C12CCCC2` (stereo unspecified), the inhibition is -9.59%. In the case of `COCCCNC(=S)NCCNc1nc2cc(C)c(C)cc2cc1C#N` it was 19.8%; in that of `c1cncc(-c2nnc3n2C2(CCCCC2)Cc2ccccc2-3)c1`, -0.67%.

As to `COC(=O)C1=C(C)N(C)C(=O)NC1c1ccc([N+](=O)[O-])o1` (stereo unspecified), the inhibition was 15.2%. In the case of `COc1ccccc1-n1c(=S)[nH]c2c(sc(=S)n2-c2ccc(C)cc2C)c1=O` it was -6.57%.

Turning to `COc1ccc(N(C)S(=O)(=O)c2cccc3nsnc23)cc1`, the inhibition was -1.4%. Under `COC(=O)C1C(=O)NCC1c1ccc(C)cc1` (stereo unspecified) stands 6.72%; under `Cc1c(-c2nn(C)c(=O)c3ccccc23)oc2ccc(F)cc2c1=O`, 94.9% (active).

In the case of `COCCCNc1nc2c(-c3cccc(C(F)(F)F)c3)nnn2c2ccccc12`, the inhibition was 0.99%. In the case of `Cc1ccccc1CN1CCN(CC(=O)NCc2ccccn2)C1=O` it was -4.22%; in that of `CC(=O)Nc1ccc(S(=O)(=O)NC2(C(F)(F)F)C(=O)NC(C)=C2C#N)cc1` (stereo unspecified), -4.23%. Under `Cc1ccc(-c2csc(NNC(=O)c3ccccc3)n2)cc1` stands 16.8%; under `Nc1[nH]c(=S)nc2nc(-c3ccccc3)c(-c3ccccc3)nc12`, 29.6%; under `O=C(N/N=C/c1sc(N2CCCCC2)nc1-c1cccs1)c1cccnc1`, 66.3% (active). In the case of `Cc1ccc(S(=O)(=O)N(C)C)cc1NC(=O)c1ccccc1Br` it was -1.67%; in that of `CCNC(=O)CC1C(=O)N(c2ccc(OC)cc2)C(=S)N1CCc1ccncc1` (stereo unspecified), -4.31%.

In the case of `O=C(Nc1ccc2c(c1)OCO2)c1ccc(N2C(=O)c3ccccc3C2=O)cc1`, the inhibition is -0.72%. Under `Cc1ccc(C)c(N(CC(=O)NCc2ccco2)C(=O)CCC(=O)Nc2ccccn2)c1` stands 53.3% (active); under `COc1ccc(OCCCON2C(=O)c3ccccc3C2=O)cc1`, -2.83%; under `COc1ccc(Cc2n[nH]c(=S)n2NC(=O)Nc2ccc(C)cc2)cc1`, -2.58%. In the case of `CSCCC(Nc1ccc(S(=O)(=O)N2CCOCC2)cc1[N+](=O)[O-])C(=O)OCC(=O)N(C(C)C)C(C)C` (stereo unspecified) it was 6.07%; in that of `COc1ccc(C(=O)Nc2cccc(S(C)(=O)=O)c2)cc1`, -0.33%.

As to `COc1ccc(C(=O)C2CCCN(C(=O)c3cc4nc(C)cc(C)n4n3)C2)cc1F` (stereo unspecified), the inhibition is 57.3% (active). In the case of `Cc1ccc(-c2nc(C#N)c(NCCCn3ccnc3)o2)cc1` it was 2.16%; in that of `CC(C)C(=O)OCC(=O)Nc1ccc2c(c1)CCC2`, -3.35%. Under `Cc1[nH]c2ccccc2c1SCC(=O)Nc1nccs1` stands 2.27%; under `COC(=O)c1cn(-c2ccccc2)nc1-c1cccnc1`, 1.77%; under `O=C(N/N=C/c1ccc(Cl)cc1)c1nc2ccc([N+](=O)[O-])cc2c(=O)[nH]1`, 13.4%. Under `C(=N\N1CCN(c2ccccn2)CC1)/C1=C(N2CCOCC2)C(=C/c2ccccc2)/CC1` stands 15.2%; under `Nn1c(SCC(=O)Nc2nccs2)nncc1=O`, -3.46%; under `COc1cc(NC(=O)c2ccccc2NS(=O)(=O)c2ccc(Cl)s2)cc(OC)c1`, 74.3% (active). Take `CCCC(=O)NC(C)C(c1cccs1)N1CCN(c2ccccc2)CC1` (stereo unspecified): the inhibition was 21.8%. Under `CCCCn1c(=S)[nH]c2ccccc2c1=O` stands -2.23%; under `COc1cc(N/C=C2\CC(=O)NC(C)=C2C#N)cc(OC)c1OC`, -6.28%; under `CN(C(=O)CSc1nnc(-c2c[nH]c3ccccc23)o1)C1CCS(=O)(=O)C1` (stereo unspecified), 0.33%. For `COc1cc(/C=C2\SC(=S)N(Nc3ncc(C(F)(F)F)cc3Cl)C2=O)cc(OC)c1OC`, the inhibition was -11.1%.

As for `CC(Oc1ccc(Br)cc1Br)C(=O)NC1CCCC1` (stereo unspecified), the inhibition is -1.48%. Under `Cc1nc(-c2ccccc2)sc1C(=O)/C=C/c1ccccc1` stands 48.9%. In the case of `NC(=O)C1CCN(Cc2nc3c(Br)cc(Br)cc3c(=O)[nH]2)CC1`, the inhibition is -13%.

Take `CCOc1ccccc1C1CC(c2cccc(NS(C)(=O)=O)c2)=NN1C(=O)c1ccccc1` (stereo unspecified): the inhibition is 2.04%. In the case of `Cc1cc(CNCc2c(C(=O)N(C)Cc3ccccc3)nc3ccccn23)nn1C` it was 0.26%; in that of `COc1ccc(/C=C/C(=O)N2CCCC2)cc1OC`, -1.79%.
